This is a sample that favours compounds with a hit; in the whole collection about 1.3% have one here.
NR2F2 inh = NR2F2 transcriptional activity inhibitors, primary screen, cell-based, luciferase reporter, HEK293T, luminescence | COUP transcription factor 2 (Homo sapiens), P24468 | HEK293T NGFI-A luciferase reporter | inhibition, % at 8.6 µM | 0.7% of 370,000 active;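 active = inhibition above a per-plate cutoff, mean inhibition of test wells between control levels plus 3 SD, cut at about 38% in these data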;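 note: cells cotransfected with COUP-TFII expression vector driving the NGFI-A reporter; 0% = median of COUP-TF2 test wells and 100% = reporter-only cells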
Target sequence (P24468 whole entry, looked up): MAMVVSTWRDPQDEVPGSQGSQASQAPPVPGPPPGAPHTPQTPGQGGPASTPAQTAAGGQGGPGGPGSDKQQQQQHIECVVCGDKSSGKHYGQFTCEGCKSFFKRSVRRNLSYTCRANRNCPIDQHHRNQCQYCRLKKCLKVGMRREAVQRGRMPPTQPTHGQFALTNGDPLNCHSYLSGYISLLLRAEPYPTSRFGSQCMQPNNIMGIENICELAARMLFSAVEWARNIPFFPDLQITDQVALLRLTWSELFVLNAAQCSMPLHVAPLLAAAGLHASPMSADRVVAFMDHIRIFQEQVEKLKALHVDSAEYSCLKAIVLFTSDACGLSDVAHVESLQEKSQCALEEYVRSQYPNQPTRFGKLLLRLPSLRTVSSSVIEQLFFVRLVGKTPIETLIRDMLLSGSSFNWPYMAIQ
NCOA3 inh = SRC3 coactivator transcriptional activity inhibitors, primary screen, cell-based, luminescence | Nuclear receptor coactivator 3 (Homo sapiens), Q9Y6Q9 | HEK293 GAL4-SRC3 luciferase reporter | inhibition, % at 3.6 µM | 0.17% of 360,000 active | AID 588352, 2011;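 active = inhibition above a per-campaign cutoff, the mean of all compounds plus 3 SD, cut at about 60% in these data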;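 note: 0% = DMSO-treated cells and 100% = gossypol-treated cells at 36 µM; higher means less SRC3-driven luciferase light from the GAL4 reporter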
Gli-Sufu antag = Gli-Sufu pathway antagonists, primary screen, luciferase luminescence, Sufu-KO-LIGHT cells, uHTS; Sufu-KO-LIGHT fibroblasts, Gli luciferase reporter luminescence; inhibition, % at 5 µM; 0.74% of 340,000 active;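 active = inhibition above about 55%, limit read from the data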;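 note: 0% = DMSO-treated cells and 100% = wells with medium but no cells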
LRH-1 inv ag = LRH-1 (NR5A2) inverse agonists, primary screen, cell-based, luminescence, HEK293T, StAR-luciferase reporter. 0.13% of 360,000 active. LRH-1 transfected, 24 h. AID 602396, 2012. inhibition, % at 3.6 µM. Nuclear receptor subfamily 5 group A member 2 (Homo sapiens), O00482;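 active = inhibition above the mean inhibition of all tested compounds plus 3 SD, cut at about 73% in these data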;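 note: 0% = DMSO wells and 100% = reporter-only cells lacking LRH-1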
NCOA1 inh = SRC1 coactivator transcriptional activity inhibitors, primary screen, cell-based, luminescence; 0.12% of 360,000 active; Nuclear receptor coactivator 1 (Homo sapiens), Q15788; inhibition, % at 3.6 µM; HEK293 GAL4-SRC1 luciferase reporter;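 active = inhibition above the campaign mean plus 3 SD, with each screening campaign given its own cutoff, cut at about 60% in these data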;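 note: 0% = DMSO treated cells and 100% = gossypol at 36 µM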
NCOA2 inhibitor = inhibition of GAL4-SRC2 driven luciferase reporter, primary screen, SRC2 inhibitor project, cell-based, luminescence | inhibition, % at 9 µM | 0.17% of 370,000 active | Nuclear receptor coactivator 2 (Homo sapiens), Q15596 | HEK293 GAL4-SRC2 luciferase reporter;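 active = inhibition above the mean inhibition of all tested compounds plus 3 SD, set per campaign, cut at about 52% in these data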;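 note: 0% = DMSO treated cells and 100% = cells given Gossypol at 36 µM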
Gli antag conf = Gli-SUFU pathway antagonists, confirmation, single concentration, luciferase luminescence, Sufu-KO-LIGHT cells; shares compounds with Gli-Sufu antag; Gli luciferase reporter; inhibition, % at 5 µM; 40% of 2,500 active; AID 602428, 2012;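 active = mean inhibition at 5 µM reaching about 45%, limit read from the data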;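 note: plate controls were DMSO-treated cells for no effect and wells lacking cells for full effect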
Gli cytotox = cytotoxicity in Sufu-KO-LIGHT cells, confirmation, cytotoxicity control for Gli-SUFU antagonist project, cell-based, ATP luminescence, single concentration; shares compounds with Gli-Sufu antag; cytotoxicity, % at 5 µM; 32% of 2,500 active;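 active = mean cytotoxicity at 5 µM above about 25%, limit read from the data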;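 note: cells exposed to compound overnight for roughly 16 to 18 hours; plate controls were DMSO wells with cells for no effect and medium without cells for full effect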
Wnt3a cs = Wnt3a reporter signal inhibition, confirmation, counter-screen for Gli-SUFU antagonist project, Wnt-LIGHT cells, luminescence, single concentration. inhibition, % at 6.25 µM. Wnt3a-driven luciferase reporter. 20% of 2,500 active. AID 651995, 2013. shares compounds with Gli-Sufu antag;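 active = mean inhibition above about 25%, limit read from the data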
* = called active by the depositor; · = no result given.

SMILES	NR2F2 inh	NCOA3 inh	Gli-Sufu antag	LRH-1 inv ag	NCOA1 inh	NCOA2 inhibitor	Gli antag conf	Gli cytotox	Wnt3a cs
COc1ccc(OC)c(NC(=O)C2CCN(S(=O)(=O)c3c(C)noc3C)CC2)c1	5.0	3.1	94.1*	10.9	-6.4	-9.4	24.9	-1.5	6.6
COc1ccc(/C=N/OCC(=O)Nc2cc(C)on2)cc1OC	1.8	16.4	-5.1	-9.7	-2.4	4.2	·	·	·
O=C1CC(c2ccccc2)CC(O)=C1C=Nc1ccccc1 (stereo not drawn)	7.9	11.2	22.7	0.0	10.2	5.0	·	·	·
Cc1ccc(OCCC(=O)N2CCN(c3ccc(O)cc3)CC2)cc1	7.3	-11.3	54.2	-11.1	-4.3	-27.0	35.4	14.7	0.0
CCC[C@H]1NC(=O)[C@H](C)N(C)C(=O)C(C)(C)C(=O)C(C)NC(=O)[C@H](Cc2ccc(OC)cc2)N(C)C(=O)[C@H](C(C)C)N(C)C(=O)CNC(=O)[C@H](CC(C)C)N(C)C(=O)CNC(=O)[C@H]([C@@H](C)CC)OC(=O)[C@H]1C (stereo partly drawn)	·	·	74.8*	·	·	·	89.1*	58.3*	60.9*
COC(=O)c1ccc(OCc2cc(=O)n3ccsc3n2)cc1	-14.9	5.0	79.9*	19.0	13.2	-74.0	18.1	9.5	2.1
Clc1ccc(-c2cn(-c3ccc(Cl)cc3)c3[n+]2CCCCC3)cc1	5.6	3.8	57.8*	7.7	-17.7	-49.2	58.3*	29.3*	-42.9
N/C(=N/O)c1ccccc1N1CCC(Cc2ccccc2)CC1	32.8	27.2	78.0*	-3.1	6.8	20.5	74.4*	36.5*	-24.7
CC(=O)N(Cc1ccc(F)cc1)C1=C(NCc2ccccc2)C(=O)c2ccccc2C1=O	·	62.5*	91.5*	39.8	23.9	·	·	·	·
COc1ccc(-n2nc3c(N4CCC(C(=O)NCc5cccc(C)c5)CC4)nnc(C)c3c2C)cc1	-13.7	-17.4	74.1*	7.7	5.8	-7.7	·	·	·
COC(=O)C1=C(C)N(Cc2ccccc2C(F)(F)F)C(=NCc2cccc(C(F)(F)F)c2)NC1c1cccc(Cl)c1 (stereo not drawn)	1.3	·	·	·	·	-5.1	·	·	·
Cc1[nH]c2ccccc2c1CC(=O)Nc1ccc(Nc2cccnc2)c(-c2ccc(C(C)(C)C)cc2)c1	9.2	·	·	·	·	0.5	·	·	·
CC1(C)CC(=O)C=C(Nc2ccccc2NC(=O)c2cc(F)ccc2F)C1	1.4	·	·	·	·	-16.8	·	·	·
COc1ccc(C(C(=O)NC2CCCCC2)N(C(=O)CCl)c2ccc(Cl)cc2)cc1 (stereo not drawn)	·	49.3	84.8*	0.1	10.5	·	32.9	27.8*	-13.0
O=C(Nc1ccccc1)Nc1nc2ncccn2c1-c1ccc(C(F)(F)F)cc1	-31.8	·	·	·	·	-3.6	·	·	·
CCc1ccc(CNC(=O)CCCC(=O)n2nc(C)c3ccccc32)cc1	18.9	0.2	56.9*	14.0	-0.9	2.8	17.3	22.9	3.7
Cc1ccc(S(=O)(=O)N(Cc2ccccc2)c2ccccc2C(=O)NCc2ccco2)cc1	31.7	2.3	96.3*	-18.5	5.2	6.4	22.9	22.2	4.5
COC(=O)c1cc(-c2ccc(F)c(Cl)c2)c(=O)n2c1CCC2	13.1	·	·	·	·	6.7	·	·	·
COc1ccc(S[C@]2(C(=O)N3CCN(c4ncccn4)CC3)CC(=O)N(P(=O)(OC)OC)[C@@H]2c2ccc(OC)cc2)cc1	20.4	·	·	·	·	10.7	·	·	·
CCOc1ccc(-c2[nH]ncc2-c2ccccc2)c(O)c1	-14.5	10.5	55.3*	-6.6	-19.6	-2.5	21.3	21.1	-20.5
CC1=NN(C(N)=S)C(=O)C1N=Nc1ccc(F)cc1 (stereo not drawn)	-21.7	-18.2	-33.6	-78.8	-4.1	-64.0	·	·	·
CCN1C(=O)N(C(C)=O)[C@@H]2C[C@H](C(=O)N3CCCC3)[C@H](C)[C@H](c3ccccc3)C[C@@H]21	2.6	·	·	·	·	-12.8	·	·	·
CC(C)[C@@H]1CC[C@@H](C)C[C@H]1OC(=O)C[n+]1cc(-c2ccc(Cl)cc2)n2c1CCCCC2	24.0	36.9	66.0*	23.4	11.2	9.3	77.2*	34.8*	-32.5
C[C@@H]1ON(C)[C@H]2C[C@H]3c4[nH]c5cccc(-c6cccc(F)c6)c5c4CCN3C(=O)[C@@H]12	4.4	·	·	·	·	14.4	·	·	·
CCn1c2ccccc2c2cc(NC(=O)c3cc(OC)cc(OC)c3)ccc21	-14.2	19.1	59.1*	31.4	16.1	20.3	62.2*	54.7*	-10.1
SMILES	NR2F2 inh	NCOA3 inh	Gli-Sufu antag	LRH-1 inv ag	NCOA1 inh	NCOA2 inhibitor	Gli antag conf	Gli cytotox	Wnt3a cs
Nc1[nH]c(C(=O)c2ccc(Br)cc2)c(-c2ccc(Cl)cc2[N+](=O)[O-])c1C(=O)NCCc1c[nH]c2ccccc12	7.6	·	·	·	·	-1.2	·	·	·
Cc1cc(/C=C2/SC(=S)N(c3ccc([N+](=O)[O-])cc3)C2=O)c(C)n1-c1cccnc1	11.0	21.7	80.8*	0.8	13.6	20.0	82.3*	20.2	-8.4
CN1CCN(c2ncnc3c2[nH]c2ccc(F)cc23)CC1	-0.2	11.9	-3.9	-12.0	-5.3	-13.7	·	·	·
COc1ccc(C(=O)NC2CCCc3c2cnn3-c2cccc(C)c2C)o1 (stereo not drawn)	11.4	-172.2	42.9	1.3	-45.0	3.1	·	·	·
COc1ccccc1N=C(C)C1=C(O)CC(c2ccccc2)CC1=O (stereo not drawn)	-6.4	3.8	55.7*	-19.7	-3.4	16.5	54.3*	62.8*	-34.7
CSC1=NCCN1C(=O)Cc1ccc(-c2ccccc2)cc1	-15.4	-1.1	62.4*	-44.0	-14.6	-1.5	23.4	13.3	-93.9
O=C(OC1CC2CCC(C1)[N+]21CCCC1)C(O)(c1ccccc1)c1ccccc1 (stereo not drawn)	-14.9	·	·	·	·	-2.6	·	·	·
CCC(=O)OCCCN1CCC2(CCC(c3ccccc3)CC2)C1=O (stereo not drawn)	-9.9	·	·	·	·	-6.7	·	·	·
O=C(NCC1CCCO1)c1nn2c(C(F)(F)F)cc(-c3ccc(Br)o3)nc2c1Br (stereo not drawn)	-12.0	0.1	56.4*	8.8	12.5	-27.2	17.9	15.3	-2.4
CCCC/C=C1/C(c2ccccc2)N(Cc2ccc(OC)cc2OC)C2=NC(c3ccccc3)CC(=O)N21 (stereo not drawn)	-2.7	·	·	·	·	·	·	·	·
COc1cccc2c1[C@H](/C=C/c1ccccc1)[C@@H]([C@H](O)CO)OC2	11.1	·	·	·	·	-15.6	·	·	·
